According to PubChem BioAssay (Tox21):
Results filed as inconclusive are left out. Where a call stands in place of a potency, no number is given. Unmarked numbers belong to inactive results. Activity calls are given as the source filed them. Unless noted, the call rests on the fitted dose curve; in most records, active means well fitted curve in the direction sought with a large enough effect in the repeat runs; inconclusive means weak or mixed curves; inactive means no such curve, though single readings can be large; an effect the other way counts as inactive or inconclusive.

Assays:
[1] = molecular target: Peroxisome proliferator-activated receptor gamma (Homo sapiens) (UniProt P37231); test: qHTS assay to identify small molecule antagonists of the peroxisome proliferator-activated receptor gamma (PPARg) signaling pathway (AID 743191; calls by dose curve; further: series mostly up to about 63 µM; nearly all actives have a fitted effect of over 30% in size)
Peroxisome proliferator-activated receptor gamma (Homo sapiens), sequence (P37231 whole entry, looked up): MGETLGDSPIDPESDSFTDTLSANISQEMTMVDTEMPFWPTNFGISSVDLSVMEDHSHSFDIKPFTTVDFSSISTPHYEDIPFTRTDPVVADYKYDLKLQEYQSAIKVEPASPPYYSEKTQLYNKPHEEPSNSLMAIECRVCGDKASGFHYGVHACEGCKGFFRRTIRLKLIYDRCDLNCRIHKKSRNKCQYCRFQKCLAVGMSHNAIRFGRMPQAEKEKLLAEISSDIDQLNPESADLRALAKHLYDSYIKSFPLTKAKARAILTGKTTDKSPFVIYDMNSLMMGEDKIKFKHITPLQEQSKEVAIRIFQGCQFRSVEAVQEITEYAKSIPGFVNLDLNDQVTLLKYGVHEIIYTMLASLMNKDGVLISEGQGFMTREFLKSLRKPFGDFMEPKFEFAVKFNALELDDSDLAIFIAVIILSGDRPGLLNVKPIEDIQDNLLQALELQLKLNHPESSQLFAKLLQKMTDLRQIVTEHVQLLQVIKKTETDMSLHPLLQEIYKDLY
Method in brief: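 GeneBLAzer PPARg UAS-bla HEK293H cells carrying a UAS-driven beta-lactamase reporter were plated at 3000 cells/well, preincubated 5 h at 37C, then given compound for 17 h at 37C; LiveBLAzer B/G FRET substrate was read after 1 h at room temperature.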

[2] = qHTS assay to identify small molecule antagonists of the peroxisome proliferator-activated receptor gamma (PPARg) signaling pathway - cell viability counter screen (AID 743194); further: nearly all actives have a fitted effect of over 55% in size
Method in brief: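 PPARg-UAS-bla HEK293H cells were plated, rested 5 h at 37 C, then treated with compounds plus rosiglitazone (50 nM final) for 17 h at 37 C; viability was then read by CellTiter-Glo luminescence after 30 min at room temperature.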

[3] = qHTS assay for small molecule agonists of the antioxidant response element (ARE) signaling pathway (AID 743202; active means well fitted activation curve with a large enough effect in the signal ratio in the repeat runs, not every such curve was filed as active; the % refers to the signal ratio)
Method in brief: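 Compounds delivered in DMSO to ARE-bla HepG2 cells (2,000 cells/well, pre-incubated 5 h) and left 16 h at 37 C. LiveBLAzer B/G FRET substrate then added for 2 h at RT before fluorescence reading.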

[4] = qHTS assay for small molecule agonists of the antioxidant response element (ARE) signaling pathway - cell viability counter screen (AID 743203; calls by dose curve; further: nearly all actives have a fitted effect of over 55% in size; further: potency means the concentration at half of the fitted maximal effect)
Method in brief: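 Following 16 hrs of compound treatment at 37C, HepG2 cells with an ARE-controlled beta-lactamase gene were lysed with CellTiter-Glo. Luminescence was read after 30 min at room temperature.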

[5] = qHTS assay for small molecule activators of the heat shock response signaling pathway - cell viability counter screen (AID 743209); further: nearly all actives have a fitted effect of over 50% in size
Method in brief: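 Readout: CellTiter-Glo luminescence, 30 min at room temperature. System: HSE-bla HeLa cells, 1500/well, plated overnight. Treatment: compounds in DMSO, 5 h at 37 C.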

[6] = qHTS assay for small molecule activators of the heat shock response signaling pathway (AID 743210; active means well fitted activation curve with a large enough effect in the signal ratio in the repeat runs, with a control signal flat, not every such curve was filed as active; the % refers to the signal ratio;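 further: HeLa cells with beta-lactamase reporter driven by heat shock elements; series mostly up to about 63 µM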)
Method in brief: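 Reporter gene assay: HeLa cells stably bearing an HSE-bla construct, compound treatment 5 h at 37 C, LiveBLAzer substrate 2.5 h at RT, fluorescence intensity.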

[7] = qHTS assay to identify small molecule agonists of the peroxisome proliferator-activated receptor delta (PPARd) signaling pathway - cell viability counter screen (AID 743211); further: nearly all actives have a fitted effect of over 55% in size
Method in brief: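 Viability of GeneBLAzer PPARd UAS-bla HEK293H cells was assessed after 17 h compound incubation at 37C, using CellTiter-Glo reagent added after the reporter read and luminescence recorded 30 min later.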

[8] = molecular target: Peroxisome proliferator-activated receptor delta (Homo sapiens) (UniProt Q03181); test: qHTS assay to identify small molecule agonists of the peroxisome proliferator-activated receptor delta (PPARd) signaling pathway (AID 743212; calls by dose curve)
Peroxisome proliferator-activated receptor delta (Homo sapiens), sequence (Q03181 whole entry, looked up): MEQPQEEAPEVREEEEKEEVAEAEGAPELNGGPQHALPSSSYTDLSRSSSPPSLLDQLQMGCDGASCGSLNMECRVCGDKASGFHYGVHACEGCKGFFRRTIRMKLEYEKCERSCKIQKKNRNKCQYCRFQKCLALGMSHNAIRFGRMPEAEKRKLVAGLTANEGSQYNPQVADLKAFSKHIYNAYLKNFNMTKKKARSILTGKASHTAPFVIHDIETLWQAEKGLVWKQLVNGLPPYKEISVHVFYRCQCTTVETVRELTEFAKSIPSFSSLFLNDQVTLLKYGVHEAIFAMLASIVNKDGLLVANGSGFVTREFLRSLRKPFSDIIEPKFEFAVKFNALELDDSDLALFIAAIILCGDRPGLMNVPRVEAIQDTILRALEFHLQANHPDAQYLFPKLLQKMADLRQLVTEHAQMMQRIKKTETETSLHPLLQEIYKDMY
Method in brief: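 A PPARd-bla HEK293H line with beta-lactamase under an Upstream Activator Sequence is treated with compounds at 37 C. Substrate loading for 2 h at room temperature precedes the fluorescence measurement.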

[9] = qHTS assay to identify small molecule antagonists of the farnesoid-X-receptor (FXR) signaling pathway - cell viability counter screen (AID 743221; active means well fitted cell-killing curve with a large enough effect in the repeat runs, not every such curve was filed as active; further: nearly all actives have a fitted effect of over 50% in size)
Method in brief: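 Quantitative HTS of the Tox21 10K library run in parallel with the beta-lactamase reporter read. HEK 293T cells carrying a UAS-driven bla reporter got compound and 50 uM CDCA (final) for 16 h; ATP-based luminescence followed.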

[10] = molecular target: Vitamin D3 receptor (Homo sapiens) (UniProt P11473); test: qHTS assay to identify small molecule agonists of the vitamin D receptor (VDR) signaling pathway (AID 743222; calls by dose curve)
Vitamin D3 receptor (Homo sapiens), sequence (P11473 whole entry, looked up): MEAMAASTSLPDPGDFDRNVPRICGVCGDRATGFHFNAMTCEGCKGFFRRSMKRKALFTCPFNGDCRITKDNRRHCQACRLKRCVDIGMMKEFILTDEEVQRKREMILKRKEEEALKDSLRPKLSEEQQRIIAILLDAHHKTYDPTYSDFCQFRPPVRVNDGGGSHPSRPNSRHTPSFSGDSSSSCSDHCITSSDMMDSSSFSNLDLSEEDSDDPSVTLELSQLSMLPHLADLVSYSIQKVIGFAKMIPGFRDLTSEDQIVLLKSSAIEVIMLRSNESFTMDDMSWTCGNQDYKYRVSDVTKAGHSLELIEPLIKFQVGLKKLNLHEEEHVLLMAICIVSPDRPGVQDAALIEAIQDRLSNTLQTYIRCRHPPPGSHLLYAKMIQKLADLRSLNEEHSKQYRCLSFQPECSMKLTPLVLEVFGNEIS
Method in brief: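 In VDR-bla cells, compound-induced beta-lactamase expression is quantified by FRET substrate fluorescence. Treatment lasts 16 h at 37C; substrate develops 2 h at room temperature.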

[11] = molecular target: Vitamin D3 receptor (Homo sapiens) (UniProt P11473); test: qHTS assay to identify small molecule antagonists of the vitamin D receptor (VDR) signaling pathway (AID 743223; active means well fitted inhibition curve with a large enough effect in the signal ratio in the repeat runs, not every such curve was filed as active; the % refers to the signal ratio)
Method in brief: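 Fluorescence from LiveBLAzer B/G FRET substrate, read after 2 h at room temperature, reflects beta-lactamase reporter activity in VDR-bla cells treated 16 h at 37C with compounds and agonist 1alpha,25-dihydroxyvitamin D3 (3 nM final).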

[12] = qHTS assay to identify small molecule that activate the aryl hydrocarbon receptor (AhR) signaling pathway - cell viability counter screen (AID 743086);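 further: HepG2 liver cells carrying the AhR DRE luciferase reporter; series mostly up to about 70 µM; nearly all actives have a fitted effect of over 45% in size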
Method in brief: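 HepG2-AhR-luc (HG2L7.5c1) cells, 4000/well, were preincubated 5 h at 37C, exposed to compound in qHTS format for 24 hr at 37C, then given CellTiter-Fluor for 30 min; viability was read as fluorescence in the reporter wells.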

[13] = qHTS assay to identify small molecule antagonists of the peroxisome proliferator-activated receptor delta (PPARd) signaling pathway - cell viability counter screen (AID 743213); further: nearly all actives have a fitted effect of over 50% in size
Method in brief: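 In this counter screen, HEK293H cells carrying a UAS-beta-lactamase reporter are co-treated with test compounds and 300 nM L165041 (final) for 17 h at 37 C; cell viability is quantified by CellTiter-Glo luminescence.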

[14] = qHTS assay to identify small molecule agonists of the farnesoid-X-receptor (FXR) signaling pathway - cell viability counter screen (AID 743218); further: nearly all actives have a fitted effect of over 45% in size
Method in brief: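 Parallel cytotoxicity test: compound-treated (16 h, 37 C) HEK 293T FXR-bla reporter cells were lysed with CellTiter-Glo and luminescence recorded.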

[15] = molecular target: Bile acid receptor (Homo sapiens) (UniProt Q96RI1); test: qHTS assay to identify small molecule agonists of the farnesoid-X-receptor (FXR) signaling pathway (AID 743220; active means well fitted activation curve with a large enough effect in the signal ratio in the repeat runs, not every such curve was filed as active; the % refers to the signal ratio)
Bile acid receptor (Homo sapiens), sequence (Q96RI1 whole entry, looked up): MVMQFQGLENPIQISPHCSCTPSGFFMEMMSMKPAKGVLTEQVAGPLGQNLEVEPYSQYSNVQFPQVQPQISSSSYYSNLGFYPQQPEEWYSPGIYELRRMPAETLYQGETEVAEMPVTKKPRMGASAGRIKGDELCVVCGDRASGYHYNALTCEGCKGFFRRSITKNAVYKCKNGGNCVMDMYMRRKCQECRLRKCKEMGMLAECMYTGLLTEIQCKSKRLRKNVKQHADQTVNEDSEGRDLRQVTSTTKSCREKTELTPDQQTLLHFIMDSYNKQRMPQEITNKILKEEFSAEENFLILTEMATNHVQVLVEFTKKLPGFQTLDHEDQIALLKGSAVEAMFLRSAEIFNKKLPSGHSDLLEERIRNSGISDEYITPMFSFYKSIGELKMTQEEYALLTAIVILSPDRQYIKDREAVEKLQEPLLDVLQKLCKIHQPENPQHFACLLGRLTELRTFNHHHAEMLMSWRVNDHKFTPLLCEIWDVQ
Method in brief: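 Beta-lactamase reporter under UAS control in GeneBLAzer FXR HEK 293T cells (5000/well) measured with LiveBLAzer FRET substrate after 2 h at room temperature. Compound exposure lasted 16 h at 37C.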

Question: For `C[C@@H]1C[C@H]2[C@@H]3CCC4=CC(=O)C=C[C@]4(C)[C@@]3(F)[C@@H](O)C[C@]2(C)[C@@]1(O)C(=O)COC(=O)c1ccncc1`, which Potency [1] is on record?
Answer: inactive

Question: And the Potency [2]?
Answer: inactive

Question: And the Potency [3]?
Answer: inactive

Question: And the Potency [4]?
Answer: inactive

Question: And the Potency [5]?
Answer: inactive

Question: What about the Potency [6] of the same molecule?
Answer: inactive

Question: And the Potency [7]?
Answer: inactive

Question: And the Potency [8]?
Answer: inactive

Question: And the Potency [9]?
Answer: inactive

Question: What about the Potency [10] of the same molecule?
Answer: inactive

Question: And the outcome [11]?
Answer: inactive

Question: What does the source list for `CN(C)c1ccc(/C=C/c2ccc([N+](=O)[O-])cc2)cc1`?
Answer: viability change, negative = cytotoxic [12]: 24.5% [at 8.47 µM]; activity change, negative = cytotoxicity [2]: 9.25% [at 5.95 µM]; activation [3]: -18.5% [at 8.36 µM]; viability change, negative = cytotoxic [4]: 0.634% [at 8.36 µM]; activity change, negative = cytotoxicity [5]: -1.13% [at 5.95 µM]; activation [6]: 0.443% [at 5.95 µM]; viability change, negative = cytotoxic [13]: 1.68% [at 6.26 µM]; viability change, negative = cytotoxic [14]: -8.77% [at 5.95 µM]; activation [15]: -3.79% [at 5.95 µM]; activity change, negative = cytotoxicity [9]: -0.888% [at 5.95 µM]; activity change, negative = inhibition [11]: -22.2% [at 6.95 µM]

Question: For `CN(C)CCN(Cc1ccsc1)c1ccccn1`, which Potency [2] is on record?
Answer: inactive

Question: And the Potency [3]?
Answer: inactive

Question: What about the Potency [4] of the same molecule?
Answer: inactive

Question: And the Potency [5]?
Answer: inactive

Question: And the Potency [7]?
Answer: inactive

Question: And the Potency [13]?
Answer: inactive

Question: What about the Potency [14] of the same molecule?
Answer: inactive

Question: And the Potency [9]?
Answer: inactive

Question: Which results are given for `CCOC(=O)C(O)c1ccccc1` (stereo not given)?
Answer: Potency [1]: inactive; Potency [2]: inactive; Potency [3]: inactive; Potency [4]: inactive; Potency [5]: inactive; Potency [6]: inactive; Potency [7]: inactive; Potency [13]: inactive; Potency [14]: inactive; Potency [9]: inactive

Question: For `COc1cc2nc(Cl)nc(N)c2cc1OC`, which Potency [2] is on record?
Answer: inactive

Question: And the Potency [4]?
Answer: inactive

Question: And the Potency [5]?
Answer: inactive

Question: And the Potency [6]?
Answer: inactive

Question: And the Potency [7]?
Answer: inactive

Question: And the Potency [13]?
Answer: inactive

Question: What about the Potency [14] of the same molecule?
Answer: inactive

Question: And the Potency [9]?
Answer: inactive

Question: What about the Potency [10] of the same molecule?
Answer: inactive

Question: What about the outcome [11] of the same molecule?
Answer: inactive

Question: With `COc1cc2nc(N3CCN(C(=O)C4COc5ccccc5O4)CC3)nc(N)c2cc1OC` (stereo not given) as the molecule, how does the Potency [12] read?
Answer: inactive

Question: What about the Potency [2] of the same molecule?
Answer: inactive

Question: And the Potency [3]?
Answer: inactive

Question: What about the Potency [4] of the same molecule?
Answer: 29.8 µM (active)

Question: What about the Potency [5] of the same molecule?
Answer: inactive

Question: And the Potency [6]?
Answer: inactive

Question: What about the Potency [13] of the same molecule?
Answer: inactive

Question: What about the Potency [15] of the same molecule?
Answer: inactive

Question: And the Potency [9]?
Answer: inactive

Question: What about the outcome [11] of the same molecule?
Answer: inactive
